The list is not random: actives were taken first. Their share in the collection is about 2%.
DAGLB inh: DAGLB lipase inhibitors, primary screen, biochemical, fluorescence, HTS. 340,000 tested, 0.059% active. inhibition, % at 5.17 µM. HEK293T DAGLB membrane lysate, EnzChek fluorogenic substrate. AID 504411, 2011; in the data active = inhibition above about 34%;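 also: 0% = enzyme with vehicle and 100% = wells lacking enzyme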
HGIII-sPLA2 inh: human group III sPLA2 inhibitors, primary screen, biochemical, QFRET, BODIPY PC-A2 liposome substrate. Group 3 secretory phospholipase A2 (Homo sapiens), Q9NZ20. QFRET BODIPY PC-A2 liposome hydrolysis, fluorescence. inhibition, % at 12.2 µM. 370,000 tested, 0.56% active;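 active = inhibition above mean plus 3 SD of compounds lying within the high and low control bounds, cut at about 19% in these data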;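 also: 0% = median of test compound wells and 100% = no enzyme DMSO wells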
Neddylation inh: inhibitors of cullin neddylation, primary screen, biochemical, TR-FRET, uHTS, NAE and Ubc12. inhibition, % at 25 µM. AID 651699, 2012. 360,000 tested, 0.58% active; in the data active = inhibition above about 36%
NadD block: inhibitors of S. aureus NadD, primary screen, biochemical, colorimetric, uHTS. Nicotinate-nucleotide adenylyltransferase NadD (Staphylococcus aureus N315). purified NadD enzyme, colorimetric absorbance read-out. inhibition, % at 20 µM. 360,000 tested, 0.78% active; in the data active = inhibition above about 26%
ARNT-TACC3 inh: disruptors of ARNT/TACC3 protein interaction, primary screen, biochemical, AlphaScreen, single concentration. Transforming acidic coiled-coil-containing protein 3 (Homo sapiens), Q9Y6A5. AlphaScreen His-ARNT PAS-B/GST-TACC3 binding, luminescence; TACC3 fragment carries E629A point mutation. inhibition, % at 9.99 µM. 390,000 tested, 0.66% active. AID 623870, 2012;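 active = mean inhibition of replicates at least 50% and at least half of replicates each reaching 50%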;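 also: 0% = complete ARNT plus TACC3 wells and 100% = ARNT alone without TACC3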
Neddyl conf: blockade of NEDD8 conjugation to cullin – biochemical, TR-FRET, single concentration, confirmation | shares compounds with Neddylation inh | TR-FRET cullin neddylation biochemical assay | calls only at 25 µM | 1,800 tested, 13% active | AID 652217, 2013; in the data active = inhibition above about 40%;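 also: neddylation substrate is the cullin 1 ring ligase complex with SKP2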
The depositor's hits bear a star; i = inactive; . = no result given; + = active, no number.

SMILES	DAGLB inh	HGIII-sPLA2 inh	Neddylation inh	NadD block	ARNT-TACC3 inh	Neddyl conf
CC1CCN(c2nnc(-c3cccs3)c3ccccc23)CC1	-3	6	-1	0	.	.
O=C(COC(=O)c1cccs1)NCc1ccco1	0	-3	6	-2	0	.
C[C@H]1CN([C@@H](C)CO)C(=O)c2cccc(NC(=O)c3ccc(-c4nccs4)cc3)c2O[C@H]1CN(C)CC1CCCCC1	.	.	.	.	9	.
CC(C)C#Cc1cnc2c(c1)C(=O)N([C@@H](C)CO)C[C@H](C)[C@H](CN(C)C(=O)Cc1ccncc1)O2	.	.	.	.	2	.
COc1ccc2cc(C(=O)N/N=C/c3cc(OC)c(OC)c(OC)c3)[nH]c2c1	-5	-26	43*	2	6	+
CCCNC(=O)N[C@H]1C=C[C@H](CC(=O)NC2CCC2)O[C@H]1CO	.	.	.	.	-1	.
CCn1c(=O)c(CCC(=O)NCC2CCCO2)c(C)c2c(C)nn(-c3ccccc3)c21 (configuration not stated)	-2	-5	40*	-7	-3	i
O=C(Nc1ccccc1F)N1CCCCN2[C@H](C1)[C@H](c1ccc(-c3cccnc3)cc1)[C@@H]2CO	.	.	.	.	-15	.
Cc1ccc(COc2ccc(/C=N/NC(=O)c3ccc(CN4CCOCC4)cc3)cc2)cc1	-1	-4	1	-7	20	.
CCOc1ccc(N/C=C/C(=O)c2ccc(OC)c(OC)c2)cc1	1	-20	41*	-4	-1	i
O=C(NC(=S)N1CCN(C/C=C/c2ccccc2)CC1)c1ccco1	-2	1	-5	-2	1	.
CC(=O)Nc1ccc2c(c1)C(=O)N(C)[C@H]1CC[C@@H](CC(=O)NCc3ccccc3Cl)O[C@H]1CO2	.	.	.	.	22	.
CCCN1C[C@H](C)[C@H](OC)CN(C)C(=O)c2ccc(NC(=O)C3CCOCC3)cc2OC[C@@H]1C	.	.	.	.	5	.
Cc1ccc(-n2c(O)c(/C=N/NC(=O)C3COc4ccccc4O3)c3ccccc3c2=O)cc1 (configuration not stated)	12	13	44*	23	.	i
COc1ccc(NC(=O)c2ccc(-c3ccc(C(C)=O)cc3)o2)cn1	-2	-9	38*	9	5	i
O=C(NCCCN1CCCC1=O)c1c(O)nc2ccccn2c1=O	-6	6	41*	0	-8	i
COc1cc(OC)cc(C(=O)NCC(=O)OCC(=O)/C=C2/N(C)c3ccccc3C2(C)C)c1	2	-14	52*	-5	-6	i
Clc1cccc(CN2CCc3c([nH]c4ccccc34)C2)c1	-16	14	43*	1	0	i
CCOc1ccc(/C=N/NC(=O)c2cc3ccccc3cc2OC)cc1	-3	-1	42*	0	0	i
CN(C)c1cccc(C(=O)NCc2ccc3c(c2)OCO3)c1	-1	-2	44*	-1	.	+
O=C(O)c1ccc2c(c1)C1C=CCC1C(c1ccncc1)N2 (configuration not stated)	-2	-1	-10	1	0	.
COc1ccc(/C=N/NC(=O)c2cc3cc(OC)c(OC)cc3[nH]2)cc1	-5	-13	46*	6	4	i
C[C@H](O)C#Cc1cnc2c(c1)C(=O)N([C@H](C)CO)C[C@@H](C)[C@@H](CN(C)C(=O)c1ccncc1)O2	.	.	.	.	2	.
Cc1cc(N2CCOCC2)nc2ccc(NC(=S)NC(C)C)cc12	-1	1	50*	-5	11	i
CCCc1nc2sc3c(SCC(=O)NCc4ccco4)ncnc3c2c2c1CCC2	2	-4	-101	34*	8	.
SMILES	DAGLB inh	HGIII-sPLA2 inh	Neddylation inh	NadD block	ARNT-TACC3 inh	Neddyl conf
CCNC(=O)C[C@@H]1CC[C@@H]2[C@@H](COc3ccc(NC(=O)Nc4cccc(Cl)c4)cc3C(=O)N2C)O1	.	.	.	.	6	.
O=C(NCCc1ccc(Cl)cc1Cl)C1=CC=CN2CCS(=O)(=O)N=C12	2	-4	53*	-2	3	+
Cc1cc(C)c2c(N)c(C(=O)c3cccc(Cl)c3)sc2n1	0	-10	37*	6	-8	i
COc1ccc(CC(NC(C)=O)C(=O)NC2CCN(c3nc(C)cc(C)c3C#N)CC2)c(OC)c1 (configuration not stated)	-2	-3	41*	-1	-4	i
O=C(CCN1C(=O)/C(=C/C=C/c2ccccc2)SC1=S)Nc1cccnc1	3	9	0	18	-1	.
COCC(=O)Nc1ccc2c(c1)[C@H]1C[C@@H](CC(=O)NCc3cccnc3)O[C@H](CO)[C@H]1O2	.	.	.	.	-1	.
c1cn2c(-c3ccoc3)cncc2n1	.	5	41*	-3	.	+
C=CCNc1ncnc2c1cnn2-c1ccc(OC)cc1	2	3	46*	-4	-23	i
Cc1ccc(-c2n[nH]c(=S)n2/N=C/c2ccc(C)o2)cc1	-4	11	-15	1	-2	.
CCOC(=O)c1c(NC(=O)COC(=O)c2ccccn2)sc(C(=O)N(C)C)c1C	-1	7	-3	-4	8	.
CC1(c2ccccc2)NC(=O)N(CC(=O)Nc2ccc3c(c2)OCO3)C1=O (configuration not stated)	1	-6	0	0	.	.
CCOc1cc(/C=C/c2nc3ccccc3s2)ccc1OCC(=O)N1CCOCC1	-1	-10	48*	3	2	.
O=C(C[C@H]1CC[C@H](NS(=O)(=O)c2ccccc2)[C@@H](CO)O1)NCc1ccncn1	.	.	.	.	0	.
C[C@@H]1CN([C@H](C)CO)C(=O)c2cc(NS(=O)(=O)c3ccc(Cl)cc3)ccc2O[C@@H]1CN(C)Cc1ccc(Cl)c(Cl)c1	.	.	.	.	7	.
CCOC(=O)CCC(NC(=O)CCC(=O)NC(CCC(=O)OCC)C(=O)OCC)C(=O)OCC (configuration not stated)	-2	11	2	-4	-7	.
CC(=O)Nc1ccc(S(=O)(=O)N2CCN(c3cc(C(F)(F)F)ccn3)CC2)cc1	-3	-10	85*	-7	-3	i
COc1ccc(C2CC(c3cccs3)=NN2C(=O)CSC2=NCCS2)cc1 (configuration not stated)	-1	-12	43*	11	-3	i

From PubChem
